Assay results as given in PubChem BioAssay (NCI).
Compounds without any hit were thinned out: in the full panel of roughly 79,000, 15% have a hit. Activity calls are given as the source filed them. Cut-off read from the data, not from the text of the source: active = growth inhibition above about 70%; inactive = the rest.

Columns and labels:
[1] = NCI Yeast Anticancer Drug Screen. Data for the mlh1 rad18 strain (AID 175); conditions: S. cerevisiae mlh1 rad18 strain growth inhibition, active compounds read high
In short: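 Compound-treated yeast growth, normalised to vehicle controls. Strain bears defined DNA repair mutations.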

[2] = NCI Yeast Anticancer Drug Screen. Data for the rad18 strain (AID 177); conditions: S. cerevisiae rad18 mutant growth inhibition, active compounds read high
In short: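 Inhibition values reflect reduced yeast growth compared with vehicle-treated controls, using a strain engineered with a DNA damage repair defect.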

[3] = NCI Yeast Anticancer Drug Screen. Data for the rad52 strain (AID 147);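 note: 0% = growth of vehicle-treated control cultures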; conditions: S. cerevisiae rad52 mutant growth inhibition, active compounds read high
In short: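 Genetically altered yeast (DNA damage repair defect) treated with compound; inhibition calculated relative to vehicle.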

[4] = NCI Yeast Anticancer Drug Screen. Data for the rad50EPP+ strain (AID 151);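 note: 0% = growth of vehicle-treated control cultures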; conditions: S. cerevisiae rad50 mutant strain, active compounds read high
In short: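 Strain rad50EPP+; compound exposure; % growth inhibition vs vehicle.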

[5] = NCI Yeast Anticancer Drug Screen. Data for the rad50 strain (AID 155);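 note: 0% = growth of vehicle-only cultures of the same strain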; conditions: S. cerevisiae rad50 strain growth inhibition, active compounds read high
In short: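 Yeast carrying a defined DNA repair defect were exposed to test compounds, and growth was compared with vehicle-treated controls to give percent inhibition.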

[6] = NCI Yeast Anticancer Drug Screen. Data for the mec2-1 strain (AID 157); conditions: S. cerevisiae mec2-1 strain, active compounds read high
In short: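 Cells of the genetically defined mec2-1 yeast strain are incubated with test compound. Inhibition of growth is calculated against vehicle-treated controls.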

[7] = NCI Yeast Anticancer Drug Screen. Data for the rad14 strain (AID 159);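 note: 0% = growth of vehicle-treated control cultures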; conditions: S. cerevisiae rad14 strain growth inhibition, active compounds read high
In short: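 Yeast cells carrying a defined DNA-repair defect were exposed to compounds, and growth inhibition was calculated relative to vehicle-treated control cultures.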

[8] = NCI Yeast Anticancer Drug Screen. Data for the sgs1 mgt1 strain (AID 161);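 note: 0% = growth of cultures given vehicle only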; conditions: S. cerevisiae sgs1 mgt1 strain, active compounds read high
In short: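 Test agents were incubated with a DNA-repair-mutant yeast strain. Growth was then read and compared against vehicle-treated controls.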

[9] = NCI Yeast Anticancer Drug Screen. Data for the CLN2oe strain (AID 163);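 note: 0% = growth of vehicle-only control cultures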; conditions: S. cerevisiae CLN2oe strain, active compounds read high
In short: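 Strain altered in cell-cycle control, incubated with compound; growth compared to solvent-treated controls.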

[10] = NCI Yeast Anticancer Drug Screen. Data for the cln2 rad14 strain (AID 165);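 note: 0% = growth equal to vehicle treated cultures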; conditions: S. cerevisiae cln2 rad14 strain, active compounds read high
In short: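 The screen exposed genetically defined yeast (cln2 rad14) to test compounds and scored growth inhibition relative to vehicle-treated controls.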

[11] = NCI Yeast Anticancer Drug Screen. Data for the bub3 strain (AID 167); conditions: S. cerevisiae bub3 mutant strain, active compounds read high
In short: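 Compounds were applied to a genetically altered yeast strain carrying a cell-cycle control defect. Growth inhibition was scored against vehicle-treated controls.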

[12] = NCI Yeast Anticancer Drug Screen. Data for the wt2 strain (AID 169);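 note: 0% = growth of vehicle-treated yeast cultures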; conditions: S. cerevisiae wt2 strain growth inhibition, active compounds read high
In short: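 Steps: yeast strain treated with compound; growth recorded; inhibition calculated relative to cultures given vehicle alone.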

[13] = NCI Yeast Anticancer Drug Screen. Data for the sgs1 strain (AID 173);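 note: 0% = growth of vehicle-only control cultures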; conditions: S. cerevisiae sgs1 mutant, active compounds read high
In short: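 Inhibition of yeast growth served as the measure. The mutant strain was treated with each compound, and growth was normalised to cultures receiving vehicle alone.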

[14] = NCI Yeast Anticancer Drug Screen. Data for the wt1 strain (AID 149);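 note: 0% = growth of vehicle-treated wt1 cultures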; conditions: S. cerevisiae wt1 strain (SPY 50644) growth inhibition, active compounds read high
In short: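 Yeast wt1 strain exposed to compounds; growth inhibition measured relative to vehicle-treated controls.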

[15] = NCI Yeast Anticancer Drug Screen. Data for the mlh1 strain (AID 171);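 note: 0% = growth of vehicle-treated control cultures of the same strain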; conditions: S. cerevisiae mlh1 strain growth inhibition, active compounds read high
In short: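 Yeast screen: mutant strain plus compound, growth scored against vehicle control wells.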

[16] = at 5.0 µM (retest, dose inferred, filed as 0.5)
[17] = at 50.0 µM (retest, dose inferred, filed as 5.0)

Measured: growth inhibition

O=C(O)c1[nH]c(=O)c2ccccc2c1Nc1ccccc1
inactive: [1]; [16] -14% | [1]; [17] -8% | [1]; at 50.0 µM 7.5% | [2]; at 1.2 µM -2% | [2]; at 3.7 µM -1% | [2]; at 11.0 µM 0% | [2]; at 33.0 µM 0% | [2]; at 100.0 µM 6%

CN(C)c1ccc(N=Nc2ccccn2)cc1
active: [3]; at 33.0 µM 89% | [3]; at 100.0 µM 94% | [4]; at 100.0 µM 85% | [5]; [16] 100% | [5]; at 33.0 µM 94% | [5]; [17] 100% | [5]; at 50.0 µM 81.6% | [5]; at 100.0 µM 96% | [6]; [16] 100% | [6]; [17] 100% | [6]; at 50.0 µM 82.9% | [6]; at 100.0 µM 96% | [7]; at 33.0 µM 95% | [7]; at 100.0 µM 97% | [8]; [17] 98% | [8]; at 50.0 µM 85.6% | [9]; at 33.0 µM 77% | [9]; at 100.0 µM 88% | [10]; [17] 97% | [10]; at 50.0 µM 75.2% | [11]; at 33.0 µM 95% | [11]; [17] 97% | [11]; at 50.0 µM 87.1% | [11]; at 100.0 µM 96% | [12]; at 33.0 µM 86% | [12]; at 100.0 µM 94% | [13]; at 33.0 µM 88% | [13]; at 100.0 µM 94% | [1]; [16] 100% | [1]; [17] 100% | [1]; at 50.0 µM 83.2% | [2]; at 33.0 µM 83% | [2]; at 100.0 µM 91%
inactive: [3]; at 1.2 µM -15% | [3]; at 3.7 µM -12% | [3]; at 11.0 µM 15% | [4]; at 1.2 µM -88% | [4]; at 3.7 µM -118% | [4]; at 11.0 µM -85% | [4]; at 33.0 µM 66% | [5]; at 1.2 µM -29% | [5]; at 3.7 µM -18% | [5]; at 11.0 µM 26% | [6]; at 1.2 µM -10% | [6]; at 3.7 µM 20% | [6]; at 11.0 µM 14% | [6]; at 33.0 µM 66% | [7]; at 1.2 µM 12% | [7]; at 3.7 µM 1% | [7]; at 11.0 µM 62% | [8]; [16] -1% | [9]; at 1.2 µM 1% | [9]; at 3.7 µM -17% | [9]; at 11.0 µM 17% | [10]; [16] 41% | [11]; at 1.2 µM -3% | [11]; at 3.7 µM 15% | [11]; [16] 40% | [11]; at 11.0 µM 61% | [12]; at 1.2 µM -27% | [12]; at 3.7 µM -12% | [12]; at 11.0 µM 3% | [13]; at 1.2 µM -6% | [13]; at 3.7 µM 5% | [13]; at 11.0 µM 25% | [2]; at 1.2 µM -16% | [2]; at 3.7 µM -10% | [2]; at 11.0 µM -1%

CC1=CCCC2C1(C)CCC(C)C2(C)Cc1cc(O)ccc1O (centres undefined)
active: [14]; at 33.0 µM 98% | [14]; at 100.0 µM 96% | [4]; at 33.0 µM 86% | [4]; at 100.0 µM 88% | [5]; at 33.0 µM 98% | [5]; [17] 96% | [5]; at 50.0 µM 88.9% | [5]; at 100.0 µM 93% | [6]; at 33.0 µM 99% | [6]; [17] 97% | [6]; at 50.0 µM 90.6% | [6]; at 100.0 µM 95% | [7]; at 33.0 µM 98% | [7]; at 100.0 µM 94% | [8]; [17] 97% | [8]; at 50.0 µM 90.5% | [9]; at 33.0 µM 97% | [9]; at 100.0 µM 87% | [10]; [17] 97% | [10]; at 50.0 µM 88.5% | [11]; at 33.0 µM 99% | [11]; [17] 96% | [11]; at 50.0 µM 88.6% | [11]; at 100.0 µM 93% | [12]; at 11.0 µM 98% | [12]; at 33.0 µM 97% | [12]; at 100.0 µM 89% | [15]; at 33.0 µM 98% | [15]; at 100.0 µM 94% | [13]; at 11.0 µM 79% | [13]; at 33.0 µM 99% | [13]; at 100.0 µM 95% | [1]; [16] 83% | [1]; [17] 93% | [1]; at 50.0 µM 88% | [2]; at 33.0 µM 98% | [2]; at 100.0 µM 94%
inactive: [14]; at 1.2 µM -5% | [14]; at 3.7 µM 13% | [14]; at 11.0 µM 31% | [4]; at 1.2 µM -6% | [4]; at 3.7 µM 39% | [4]; at 11.0 µM 69% | [5]; at 1.2 µM -3% | [5]; at 3.7 µM 19% | [5]; [16] 22% | [5]; at 11.0 µM 51% | [6]; at 1.2 µM 5% | [6]; at 3.7 µM 17% | [6]; [16] 46% | [6]; at 11.0 µM 45% | [7]; at 1.2 µM 15% | [7]; at 3.7 µM 15% | [7]; at 11.0 µM 35% | [8]; [16] 39% | [9]; at 1.2 µM -73% | [9]; at 3.7 µM -57% | [9]; at 11.0 µM -91% | [10]; [16] 10% | [11]; at 1.2 µM 9% | [11]; at 3.7 µM 18% | [11]; [16] 44% | [11]; at 11.0 µM 60% | [12]; at 1.2 µM -28% | [12]; at 3.7 µM -7% | [15]; at 1.2 µM -1% | [15]; at 3.7 µM 19% | [15]; at 11.0 µM 38% | [13]; at 1.2 µM 4% | [13]; at 3.7 µM 31% | [2]; at 1.2 µM 1% | [2]; at 3.7 µM 24% | [2]; at 11.0 µM 66%
